A short description of experiment [1]: compounds binding Alexa647 anti-His antibody – biochemical, small-molecule microarray, 635 nm fluorescence, artefact control for SMM control protein annotation, primary screen (AID 1128).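 Also: score merges feature fluorescence with signal-to-noise for each printed compound spot.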 As to conditions: higher = more signal.
Experiment [2] concerns Human papillomavirus type 1a E7 protein (residues 1-88). In words: HPV1a E7 small-molecule binders, primary screen, biochemical, small-molecule microarray, residues 1-88, 635 nm (AID 1129). As to conditions: small-molecule microarray binding, fluorescence 635 nm; higher = more signal.
The target in experiment [3] is Focal adhesion kinase 1 (Homo sapiens) (UniProt Q05397). Briefly: PTK2 protein binding on printed compound slides – biochemical, small-molecule microarray, 635/667 nm fluorescence, BSA, DTT, primary screen (AID 1130).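 Also: composite of spot emission at 667 nm and signal to noise over triplicate slides.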 The settings on record: 635 nm fluorescence, higher = more signal.
Experiment [4] concerns Fibrinogen (Alexa647-labelled). Briefly: Alexa647-fibrinogen binding to printed small molecules – biochemical, small-molecule microarray, 635/667 nm fluorescence, artefact control for SMM control-protein annotation, profiling panel (AID 1131).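 Also: z-score merges 667 nm fluorescence with per-spot signal-to-noise over triplicate slides.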 As to conditions: fibrinogen-A647 binding fluorescence, higher = more signal.
For experiment [5], the target named is Follistatin (Homo sapiens) (UniProt P19883). In words: FST protein binding to printed compounds – biochemical, small-molecule microarray, 635/667 nm fluorescence, primary screen (AID 1132). As to conditions: 635 nm fluorescence, higher = more signal.
The target of experiment [6] is Fibroblast growth factor 2 (Homo sapiens) (UniProt P09038). Briefly: basic fibroblast growth factor binding to printed compounds – biochemical, small-molecule microarray, 635/667 nm fluorescence, primary screen (AID 1133). As to conditions: FGF2, fluorescence 635/667, higher = more signal.
Experiment [7] is described as follows: JC-1 mitochondrial potential readout, lung cancer cells – cell-based, A549, JC-1 fluorescence, basal, 24 h, 100 nL, profiling panel (AID 1138).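 Also: A549 lung adenocarcinoma cells under basal conditions with no added stimulus; test concentration not given here.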 As to conditions: higher = more signal.
In another experiment the test system is Lefty1. Briefly: Lefty1 protein binding to printed compounds – biochemical, small-molecule microarray, 635/667 nm fluorescence, primary screen (AID 1139). The settings on record: fluorescence 635/667, higher = more signal.
Experiment [8] concerns wheat germ agglutinin (Triticum aestivum), Alexa647-labelled. In words: Alexa647-WGA lectin binding to printed small molecules – biochemical, small-molecule microarray, 635/667 nm fluorescence, artefact control for SMM control-protein annotation, profiling panel (AID 1140).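 Also: score merges 667 nm feature emission with signal to noise over triplicate slides.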 As to conditions: WGA-A647 binding, 635 nm fluorescence, higher = more signal.
In experiment [9] the target is Luciferin 4-monooxygenase (Photinus pyralis) (UniProt P08659). Briefly: inhibition of purified Photinus pyralis luciferase – biochemical, luminescence, purified enzyme, 2006 set, primary screen (AID 1141).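 Also: cell-free assay with purified firefly luciferase at 100 ng per well in PBS; test concentration not given here.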 The settings on record: purified firefly luciferase, SteadyGlo luminescence, 30 min; higher = more signal, called active from +8 up or from −8 down.
For experiment [10], the system named is Wnt5a (protein binding on small-molecule microarray). Briefly: small molecules binding Wnt5a protein – biophysical, small-molecule microarray, 635/667 nm fluorescence, primary screen (AID 1142).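 Also: fluorescence read at 667 nm with signal to noise per printed feature.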 As to conditions: 635 nm fluorescence, higher = more signal.
The nature of experiment [11]: ATP-based viability of Huh7 replicon cells – cell-based, CellTiter-Glo luminescence, basal, 48 h, cytotoxicity control for HCV replication inhibitor project, primary screen (AID 1143).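 Also: Huh7 hepatoma cells carrying a hepatitis C replication reporter with no stimulus; test concentration not given here.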 As to conditions: higher = more signal, called active from +8 up or from −8 down. Background: In antiviral work, replicon cells carry a viral genome segment that copies itself.
Experiment [12] can be described thus: basal CRE-LacZ reporter activity in PC12 – cell-based, unstimulated, primary screen (AID 1145). As to conditions: no forskolin, luminescence, 4.5 h, higher = more signal, called active from +8 up or from −8 down.
Experiment [13] is described as follows: forskolin-driven CRE-LacZ activity in PC12 – cell-based, CRE-LacZ reporter, forskolin-stimulated, primary screen (AID 1146).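 Also: PC12 cells with 6xCRE LacZ reporter stimulated by forskolin 10 µM; beta-galactosidase reporter signal reflecting CREB driven transcription.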 The settings on record: luminescence, 4.5 h, higher = more signal, called active from +8 up or from −8 down.
Experiment [14] has as its target Streptavidin (Streptomyces avidinii) (UniProt P22629). In words: compounds binding control protein streptavidin – biophysical, small-molecule microarray, 635/667 nm fluorescence, artefact control for SMM compound annotation, primary screen (AID 1147).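 Also: signal reflects streptavidin binding to arrayed compounds as a control protein.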 As to conditions: higher = more signal.
A short description of experiment [15]: probe aInhba binding on compound microarray – biochemical, small-molecule microarray, 635/667 nm fluorescence, primary screen (AID 1148).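 Also: score merges 667nm spot fluorescence with signal-to-noise for antibody binding to printed compounds.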 As to conditions: higher = more signal.
Experiment [16] has as its target Torsin-1A (Homo sapiens) (UniProt O14656). In words: TOR1A wild-type binding on microarray – cell lysate, small-molecule microarray, lysate, 635/667 nm, primary screen (AID 1149). As to conditions: COS7 hTOR1A-WT lysate, 635 nm fluorescence, higher = more signal.
The target is the same in experiment [17]. Briefly: torsin A mutant lysate binding on microarrays – cell lysate, small-molecule microarray, COS7 lysate, 635/667 nm fluorescence, primary screen (AID 1150).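 Also: score pools 667 nm emission and signal to noise measuring lysate protein binding.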 As to conditions: COS7 hTOR1A mutant lysate, 635 nm fluorescence, higher = more signal.
Experiment [18] concerns Sonic hedgehog protein (Shh). Briefly: Sonic hedgehog microarray binding compounds – biochemical, small-molecule microarray, 635/667 nm fluorescence, primary screen (AID 1151).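 Also: Shh protein binding to compounds spotted on small-molecule microarray slides; score combines spot fluorescence intensity with signal-to-noise across triplicate slides.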 The settings on record: 635 nm fluorescence, higher = more signal.

Active and inactive are the calls of the source.

Fibroblast growth factor 2 (Homo sapiens), sequence (P09038 whole entry, looked up): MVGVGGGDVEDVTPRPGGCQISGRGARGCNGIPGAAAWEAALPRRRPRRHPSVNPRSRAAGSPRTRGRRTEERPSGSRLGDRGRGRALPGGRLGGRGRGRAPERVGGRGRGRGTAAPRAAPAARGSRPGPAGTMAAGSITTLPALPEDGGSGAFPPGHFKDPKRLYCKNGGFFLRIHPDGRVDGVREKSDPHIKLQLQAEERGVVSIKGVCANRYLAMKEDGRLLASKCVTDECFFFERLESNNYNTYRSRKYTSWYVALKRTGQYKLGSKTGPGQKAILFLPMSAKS
Follistatin (Homo sapiens), sequence (P19883 whole entry, looked up): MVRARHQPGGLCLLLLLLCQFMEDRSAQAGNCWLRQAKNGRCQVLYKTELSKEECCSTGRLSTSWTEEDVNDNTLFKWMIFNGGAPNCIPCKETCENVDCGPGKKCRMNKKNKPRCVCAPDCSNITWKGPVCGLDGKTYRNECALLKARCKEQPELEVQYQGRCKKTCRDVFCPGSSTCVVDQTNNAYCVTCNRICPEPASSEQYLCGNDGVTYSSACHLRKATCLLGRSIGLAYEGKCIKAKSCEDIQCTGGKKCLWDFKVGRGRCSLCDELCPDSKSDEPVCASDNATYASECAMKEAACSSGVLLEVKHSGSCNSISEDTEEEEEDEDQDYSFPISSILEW
Luciferin 4-monooxygenase (Photinus pyralis), sequence (P08659 whole entry, looked up): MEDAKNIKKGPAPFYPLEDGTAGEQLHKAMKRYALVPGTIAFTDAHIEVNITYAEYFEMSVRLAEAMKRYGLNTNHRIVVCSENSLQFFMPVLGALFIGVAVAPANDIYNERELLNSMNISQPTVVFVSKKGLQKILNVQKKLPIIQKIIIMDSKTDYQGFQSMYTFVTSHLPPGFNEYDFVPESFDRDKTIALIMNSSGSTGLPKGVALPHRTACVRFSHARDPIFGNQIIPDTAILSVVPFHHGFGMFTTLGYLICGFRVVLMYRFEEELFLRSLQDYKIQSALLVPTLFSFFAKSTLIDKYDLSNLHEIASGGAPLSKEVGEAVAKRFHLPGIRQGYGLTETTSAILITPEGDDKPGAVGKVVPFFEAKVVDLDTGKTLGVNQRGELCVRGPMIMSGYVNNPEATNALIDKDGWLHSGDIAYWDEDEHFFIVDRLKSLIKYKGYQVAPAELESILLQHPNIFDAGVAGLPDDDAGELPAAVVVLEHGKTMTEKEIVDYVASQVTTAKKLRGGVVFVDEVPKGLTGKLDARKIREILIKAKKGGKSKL
Focal adhesion kinase 1 (Homo sapiens), sequence (Q05397 whole entry, looked up): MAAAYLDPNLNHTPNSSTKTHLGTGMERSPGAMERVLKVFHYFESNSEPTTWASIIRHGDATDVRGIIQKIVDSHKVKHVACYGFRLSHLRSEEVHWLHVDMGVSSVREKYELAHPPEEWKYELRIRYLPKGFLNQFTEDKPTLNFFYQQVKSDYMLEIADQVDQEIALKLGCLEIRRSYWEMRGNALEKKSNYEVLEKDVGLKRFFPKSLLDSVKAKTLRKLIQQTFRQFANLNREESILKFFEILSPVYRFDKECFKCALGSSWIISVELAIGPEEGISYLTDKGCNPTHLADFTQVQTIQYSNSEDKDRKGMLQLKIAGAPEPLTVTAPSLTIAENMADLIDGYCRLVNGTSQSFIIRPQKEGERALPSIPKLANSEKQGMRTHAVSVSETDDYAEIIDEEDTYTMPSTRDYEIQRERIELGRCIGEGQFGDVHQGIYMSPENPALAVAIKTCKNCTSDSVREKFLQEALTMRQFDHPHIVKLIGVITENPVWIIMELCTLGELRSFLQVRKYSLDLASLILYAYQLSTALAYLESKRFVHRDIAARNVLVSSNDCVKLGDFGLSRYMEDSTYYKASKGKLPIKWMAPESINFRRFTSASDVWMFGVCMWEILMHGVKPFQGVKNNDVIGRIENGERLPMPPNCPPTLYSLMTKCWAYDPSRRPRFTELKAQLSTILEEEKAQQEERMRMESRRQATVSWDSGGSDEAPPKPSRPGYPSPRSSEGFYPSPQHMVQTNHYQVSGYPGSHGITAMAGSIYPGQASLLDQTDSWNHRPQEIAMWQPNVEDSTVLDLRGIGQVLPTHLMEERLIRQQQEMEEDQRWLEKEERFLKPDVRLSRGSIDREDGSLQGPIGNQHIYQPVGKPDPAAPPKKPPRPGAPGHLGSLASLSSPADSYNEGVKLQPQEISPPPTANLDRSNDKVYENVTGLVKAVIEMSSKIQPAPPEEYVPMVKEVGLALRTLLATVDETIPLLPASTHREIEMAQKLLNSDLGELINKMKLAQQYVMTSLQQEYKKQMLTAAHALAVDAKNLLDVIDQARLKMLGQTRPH
Streptavidin (Streptomyces avidinii), sequence (P22629 whole entry, looked up): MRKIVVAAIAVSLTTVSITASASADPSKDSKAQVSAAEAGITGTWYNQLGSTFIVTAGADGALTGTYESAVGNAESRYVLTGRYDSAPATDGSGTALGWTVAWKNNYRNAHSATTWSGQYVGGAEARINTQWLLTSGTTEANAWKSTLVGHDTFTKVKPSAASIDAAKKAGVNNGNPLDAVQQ
Torsin-1A (Homo sapiens), sequence (O14656 whole entry, looked up): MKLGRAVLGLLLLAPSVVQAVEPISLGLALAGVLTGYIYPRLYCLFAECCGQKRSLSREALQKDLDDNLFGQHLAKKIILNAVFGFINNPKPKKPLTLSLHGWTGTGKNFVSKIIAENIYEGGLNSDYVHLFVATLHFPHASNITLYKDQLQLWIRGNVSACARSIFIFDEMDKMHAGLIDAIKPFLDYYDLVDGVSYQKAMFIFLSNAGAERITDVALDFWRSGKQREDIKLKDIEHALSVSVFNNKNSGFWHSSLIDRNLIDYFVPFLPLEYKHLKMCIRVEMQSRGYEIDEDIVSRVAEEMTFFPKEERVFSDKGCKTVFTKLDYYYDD

As to `CO[C@H]1COC(=O)[C@H](CCSC)NC(=O)CC=C[C@@H](C)COC(=O)[C@@H](OCc2ccccc2)C=C[C@@H]1C`, the composite z-score is -0.155 in experiment [1]; -0.762 in experiment [2]; -0.36 in experiment [3]; -1.22 in experiment [4]; 1.18 in experiment [5]; 1.46 in experiment [6]. The composite z-score in the experiment with Lefty1 was 1.63; in [8] it was -1.02; in experiment [10] it was 0.156; in experiment [14], -0.154; in [15] it was -0.0762; in the experiment with Torsin-1A (Homo sapiens) [16] it was 2.88. In addition, the composite z-score was 2.85 in the experiment with Torsin-1A (Homo sapiens) [17] and 1.93 in experiment [18]. Also, the z-score is 0.676 in experiment [7]; -1.12 (inactive) in experiment [9]; 0.111 (inactive) in experiment [11]; -0.0223 (inactive) in experiment [12]; -0.48 (inactive) in [13].
Regarding `C[N+](C)(C)CCCCNC(=O)[C@@H]1C[C@@H]2C(=O)N3CCC[C@H]3C(=O)N2[C@@H]1c1cccc(OCCO)c1`, the composite z-score in experiment [1] is 2.72; in experiment [2] it was 0.143; in experiment [3], 0.275; in [4] it was -0.181; in experiment [5], 1.39; in [6], 1.73. Moreover, the composite z-score with Lefty1 was 0.859; in [8], -0.392; in experiment [10] it was 0.256; in experiment [14], -0.315; in experiment [15] it was -0.128; in the experiment with Torsin-1A (Homo sapiens) [16], 0.725. Also, the composite z-score with Torsin-1A (Homo sapiens) [17] amounted to 1.03; in [18] it was 1.84. Also, the z-score in experiment [7] is -0.0151; in experiment [9], -1.23 (inactive); in experiment [11], -3.3 (inactive); in experiment [12] it was -0.671 (inactive); in [13], -1.62 (inactive).
Turning to `C=C[C@H](OC)[C@@H](OC(=O)Nc1ccc(SC)cc1)c1ccc(OC)c(O)c1`, the composite z-score is -0.548 in [1]; -0.19 in experiment [2]; -0.0802 in experiment [3]; -0.666 in experiment [4]; -0.466 in [5]; -0.896 in experiment [6]. In addition, the composite z-score in the experiment on Lefty1 was -0.541; in experiment [8] it was -1.51; in experiment [10], -0.29; in experiment [14], -1.28; in experiment [15], -0.128; with Torsin-1A (Homo sapiens) [16], -0.678. Moreover, the composite z-score with Torsin-1A (Homo sapiens) [17] stood at 0.157; in [18] it was 0.417. Besides, the z-score in experiment [7] was 0.52; in experiment [9] it was -2.18 (inactive); in experiment [11] it was -0.0203 (inactive); in experiment [12] it was -0.113 (inactive); in experiment [13] it was -1.26 (inactive).
Consider `COc1ccc(-c2ccccc2[C@@H]2N[C@H](C(=O)O)CC[C@H]2C)cc1`, for which the composite z-score in experiment [1] was determined as 0.351; in [2], 0.449; in [3], 0.671; in [4], 0.0159; in [5], 0.107; in experiment [6], 0.364. For the same molecule, the composite z-score in the experiment with Lefty1 was 0.404; in experiment [8] it was -0.361; in experiment [10] it was -0.053; in experiment [14], 0.376; in experiment [15] it was -0.109; with Torsin-1A (Homo sapiens) [16] it was 0.69. Also, the composite z-score with Torsin-1A (Homo sapiens) [17] worked out at 0.272; in experiment [18] it was 0.289. Also, the z-score in experiment [7] was -0.568; in experiment [9], -0.739 (inactive); in experiment [11], -1.45 (inactive); in experiment [12], 1.01 (inactive); in experiment [13], -0.902 (inactive).
Consider `CCC(=O)[C@]12O[C@@]3([C@@H]4C(=O)OCC[C@@H]41)N(Cc1ccccc1)C(C)=C(C(=O)OC)[C@@H](c1ccccc1)N3C2=O`, for which the composite z-score was -0.97 in experiment [1]; -2.31 in experiment [2]; 0.0625 in experiment [3]; -1.35 in [4]; -0.65 in experiment [5]; -0.715 in experiment [6]. In addition, the composite z-score with Lefty1 is 0.197; in experiment [8] it was -0.803; in [10], -0.183; in experiment [14], -0.444; in experiment [15], -0.0448; with Torsin-1A (Homo sapiens) [16], -0.453. Besides, the composite z-score is -0.296 with Torsin-1A (Homo sapiens) [17] and 1.16 in experiment [18]. Besides, the z-score in experiment [7] is 1.27; in experiment [9], -1.36 (inactive); in [11], -0.596 (inactive); in [12], 1.01 (inactive); in experiment [13] it was -1.32 (inactive).
For `COc1ccc([Si](C)(C)[C@H]2[C@H](CC(=O)N3Cc4ccccc4C[C@H]3CO)O[C@@]3(C(=O)N(Cc4cccc(N5CCOC5=O)c4)c4ccccc43)[C@@H]2C)cc1`, the composite z-score is 1.42 in [1]; 0.533 in experiment [2]; 0.432 in experiment [3]; -0.235 in experiment [4]; 1.31 in [5]; 1.32 in [6]. Besides, the composite z-score in the experiment on Lefty1 stood at 1.24; in experiment [8] it was 0.188; in experiment [10], 0.341; in experiment [14], 0.0303; in experiment [15] it was 0.0086; with Torsin-1A (Homo sapiens) [16] it was 0.287. Also, the composite z-score is 0.383 with Torsin-1A (Homo sapiens) [17] and 1.37 in [18]. In addition, the z-score is 2 in experiment [7]; -0.86 (inactive) in [9]; -3.32 (inactive) in [11]; 5.51 (inactive) in [12]; -1.25 (inactive) in [13].

The values above are taken from PubChem BioAssay.
